This is an account of results in ChEMBL document CHEMBL3988442, “University of Dundee, Small-Polar-MMV Screening Library” (2021).

Experiment [1] addresses T1, Aspartate--tRNA(Asp/Asn) ligase (Mycobacterium tuberculosis (strain ATCC 25618 / H37Rv)) (UniProt P9WFW3).
T1 sequence (whole entry): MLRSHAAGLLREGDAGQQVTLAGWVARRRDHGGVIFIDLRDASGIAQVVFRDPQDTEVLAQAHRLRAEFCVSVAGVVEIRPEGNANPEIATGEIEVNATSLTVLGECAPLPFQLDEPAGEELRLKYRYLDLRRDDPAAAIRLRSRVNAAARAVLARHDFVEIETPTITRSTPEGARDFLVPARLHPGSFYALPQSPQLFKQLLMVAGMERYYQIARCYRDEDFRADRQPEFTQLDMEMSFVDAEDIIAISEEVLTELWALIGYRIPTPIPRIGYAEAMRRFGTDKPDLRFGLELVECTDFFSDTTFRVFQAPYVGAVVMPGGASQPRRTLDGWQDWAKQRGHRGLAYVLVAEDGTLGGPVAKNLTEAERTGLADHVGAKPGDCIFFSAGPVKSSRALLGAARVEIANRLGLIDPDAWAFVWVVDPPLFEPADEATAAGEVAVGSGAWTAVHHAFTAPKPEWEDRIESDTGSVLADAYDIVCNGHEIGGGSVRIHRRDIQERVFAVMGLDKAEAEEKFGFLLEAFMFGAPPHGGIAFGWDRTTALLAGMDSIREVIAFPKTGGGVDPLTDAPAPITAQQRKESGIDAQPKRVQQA
The experiment can be described thus: Assay for Asp RNA synthetase-1 from Mycobacterium tuberculosis. The class given is functional. More on the design: scale not given: direction of the effect not stated beside the values. The settings on record: 30 µM.

Experiment [2] concerns the target Shiga toxin 2 (Escherichia coli O157:H7) (UniProt P09385+P09386). Nature of the experiment: E. coli 0.157:H7 Shiga Toxin SOP - stx2 screening assay. The class given is functional. More on the design: scale not given: direction of the effect not stated beside the values. As to conditions: 30 µM.

Turning to `O=C(c1ccccn1)N1CCc2c(nc(N3CCCC3)[nH]c2=O)C1`, the Percent Effect in experiment [1] is -2.28%; in experiment [2], -39.9%.

As to `Cc1nc(N2CCN(C(=O)C3CC3)CC2)c2c(n1)c(C)nn2C`, the results for the Percent Effect in experiment [1] and in experiment [2] were -2.18% and -35.4%, respectively.

For the molecule `O=C(NCCOc1ccc(F)c(F)c1)NCc1ccncc1`, the Percent Effect in experiment [1] is -0.948%; in experiment [2], -4.38%.

Regarding `CN(C)CC1CN(Cc2coc(-c3ccccc3Cl)n2)CCO1` (stereo not drawn), the figures for the Percent Effect in experiment [1] and in experiment [2] were -5.66% and -26.4%, respectively.

In the case of `CC(=O)c1c(F)cccc1N1CCC(Cc2cccnc2)CC1`, the values for the Percent Effect in experiment [1] and in experiment [2] were 0.661% and -24.5%, respectively.

Consider `CN1Cc2c(C(=O)Nc3cccnc3)ncn2-c2ccccc2S1(=O)=O`, for which the results for the Percent Effect in experiment [1] and in experiment [2] were -2.67% and 6.47%, respectively.

`CC(C)c1nc(C2CCCN(Cc3nnc(C4CC4)o3)C2)no1` (stereo not drawn): the Percent Effect in experiment [1] is -2.16%; in experiment [2], -7.91%.

As for `CC(C)c1n[nH]c(C(=O)Nc2ccncc2)c1Br`, the values for the Percent Effect in experiment [1] and in experiment [2] were -4.8% and 4.1%, respectively.

As to `CC(=O)NC1CCCN(C(=O)c2ccc(Br)cc2O)C1` (stereo not drawn), the figures for the Percent Effect in experiment [1] and in experiment [2] were 2.34% and 19.3%, respectively.

For the molecule `COc1ccccc1CC(=O)N1CCCC(n2nc(C)cc2C)C1` (stereo not drawn), the results for the Percent Effect in experiment [1] and in experiment [2] were -1.4% and 10.9%, respectively.

For the molecule `CCc1noc(C(C)N2CCC(NC(=O)c3ccc(C)s3)CC2)n1` (stereo not drawn), the Percent Effect in experiment [1] is 5.23%; in experiment [2], -30.1%.

Regarding `O=C(C1CC=CC1)N1C[C@@H]2[C@@H](C1)OCC(=O)N2Cc1cccnc1`, the Percent Effect is 1.21% in experiment [1] and -12.2% in experiment [2].

Take `CN(C)CC(=O)N1CCC2(CCN(Cc3ccccn3)C2=O)C1` (stereo not drawn): the Percent Effect in experiment [1] was -3.07%; in experiment [2], 9.53%.

On to `CCCc1n[nH]c(C2CN(CCCOc3ccccc3)CCO2)n1` (stereo not drawn), for which the Percent Effect came to 0.946% in experiment [1] and 5.54% in experiment [2].

As for `CC(C)CNC(=O)Nc1ccc(CN2CCOC2=O)cc1`, the Percent Effect in experiment [1] is 1.75%; in experiment [2] it was -53.2%.

With `O=C(COCC1CC1)N1CCCC(n2ccnc2)C1` (stereo not drawn), the Percent Effect in experiment [1] is 0.946%; in experiment [2], -26.2%.

As for `Cc1ccc(NC(=O)N2CCOC(C)C2)cc1Cl` (stereo not drawn), the Percent Effect in experiment [1] was found to be 0.866%; in experiment [2], 1.77%.

For the molecule `COCC(C)N(C)C(=O)c1nc(S(C)(=O)=O)n2ccccc12` (stereo not drawn), the Percent Effect in experiment [1] is -0.433%; in experiment [2] it was -13.2%.

As for `O=C(c1cccnc1-n1cccn1)N1CCN(CC2CC2)CC1`, the Percent Effect in experiment [1] is -1.91%; in experiment [2], 7.9%.
